# Where a chain is given by its changes, count along the chain named. Over roughly 24,000 sequences, “enrichment r” has its median near 0.99; the highest 2% begin near 3.7. The full list was thinned out, with the highest values kept by preference.
# T1: UNK ZnF1-3 (human, UniProt Q9C0B0 31-174)
# T1 sequence: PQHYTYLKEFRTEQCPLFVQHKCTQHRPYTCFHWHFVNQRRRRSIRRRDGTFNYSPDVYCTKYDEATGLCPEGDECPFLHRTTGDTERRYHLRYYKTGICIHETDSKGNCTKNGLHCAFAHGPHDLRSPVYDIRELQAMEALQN
# B1: chr5:131913501:131913502:-_ENSMUSG00000029673_ENSMUST00000160071|mus_mus|FALSE|FALSE (ssRNA)
# RNA: GGGAGUUCUACAGUCCGACGAUCGUUCCAGUGCACAGAAUCCUUGGGAUUUUUUUUUUCUUUUUAGUUGUUGUCUUAAAAAAAAAAAAAUUAAAACGAAAGAAAGAAAACAAAACACCGCACACAUCUGGUGUCCACAAAAUCCAACAGAGGAUUGAGCAUCA
# B2: 141912308_141912428_1497_3pUTR_ENSMUSG00000028273_ENSMUST00000029941|mouse|control|control (ssRNA)
# RNA: GGGAGUUCUACAGUCCGACGAUCUUGGCACCGGCCACAUUCAGGAGCAAAGAACUUCUCAUAGCAUAGCUCACAGUACAGUGCUCCCUUCUCCUCUACAAAGCCUAUGUAGGCCAUUGUGUUUUUGCAAUGAGCACAGUUAAACAACAGAGGAUUGAGCAUCA
# B3: chr11:51934471:51934472:+_ENSMUSG00000020349_ENSMUST00000020608|perfect_dup|motif|central (ssRNA)
# RNA: GGGAGUUCUACAGUCCGACGAUCGAUUGCAGCUUGGUUACCACAACGAUAACAAUAGUUUGGAGCACUGAAAAUCGUUACGGCAUUCCGGUCAUGGCACCAGUUAUAUCCCUCCAUCACUAGCUGGUGAGCUCUAGACACCAACAACAGAGGAUUGAGCAUCA
# B4: chr12:16048344:16048345:+_ENSG00000023734_ENST00000419869|hu_hu|hu_hu_hu_mus_True|38_68 (ssRNA)
# RNA: GGGAGUUCUACAGUCCGACGAUCAGAUCGUCCAUAAGUAAUAACCAAAAUCUCUCCUUCAGGAAUAUAUUCCAUACUGCUAACAGACAUAUUAAAAUUUAGAGAUUUCACUUCUGUCAUUGUGGCAUGAUCCCAGAGCCGAACCAACAGAGGAUUGAGCAUCA
# B5: chr1:115282395:115282396:-_ENSG00000009307_ENST00000339438|hu_hu|FALSE|FALSE (ssRNA)
# RNA: GGGAGUUCUACAGUCCGACGAUCAUUAUACUGUGAACAGUGGAAGAAAAGUCUAGCUUGACGUUCUGAACACUGAAUAAAUCCGUAAGAGGUUAACAGUUUUUCAAUAACCCCAGUUUCACGCAGUGCUGCUGAAGUACCAUUCAACAGAGGAUUGAGCAUCA
# B6: 35805507_35818940_561_CDS_ENSG00000108100_ENST00000265375|human|control|control (ssRNA)
# RNA: GGGAGUUCUACAGUCCGACGAUCUUCAUCAAAAAUAUCUAAGAGCAUCCUUCCAUCUGGGUCCCUGUUUUUGAUGUGAUAAUAUAUUGCAAGAGCGACACAUUUAAUUGUAUACUUGAGGUUUGGUUGACUGACUGUGCUAUCCAACAGAGGAUUGAGCAUCA
# B7: 44216504_44217224_307_CDS_ENSG00000096384_ENST00000371646|human|control|control (ssRNA)
# RNA: GGGAGUUCUACAGUCCGACGAUCCAAAGUCAGGGUACGUUCCUGAGGGUUGGGGAUGAUGUCAAUUUUCAGCUCUUUACCACUGUCCAACUUCGAAGGGUCUGUCAGGCUCUCAUAGCGAAUCUUGUCCAAGGCAUCAGAAGCCAACAGAGGAUUGAGCAUCA
# B8: chr7:151048522:151048523:+_ENSG00000013374_ENST00000566856|hu_mus|hu_hu_hu_mus_True|48_98 (ssRNA)
# RNA: GGGAGUUCUACAGUCCGACGAUCCUGUUUCUUAUUUAUGACAAUUUUGAUGUAAUUUUCUUGAAAUCCGAAAGUUUCAGCUAUUUGGGACCUCAGUUCUCUACCAGUGACAUGCAAGCGGGUCUCCAACAAGCUUUUCUUAUCCAACAGAGGAUUGAGCAUCA
# B9: chr3:67279072:67279073:+_ENSMUSG00000027774_ENSMUST00000077271|mus_mus|FALSE|FALSE (ssRNA)
# RNA: GGGAGUUCUACAGUCCGACGAUCUGCCCAGAAUCCUACCUCUUGAUGAGAGGACUGUGAGUUUUGAGGCCAACAGGGGCUAUAUACACACAGCCCUUAUGUCCAAAAAAAAAAAAAGCAGUGAAGUAAAUUUAUAUAUAUUUUCAACAGAGGAUUGAGCAUCA
# B10: chr2:203071746:203071747:-_ENSG00000116030_ENST00000392246|hu_hu|FALSE|FALSE (ssRNA)
# RNA: GGGAGUUCUACAGUCCGACGAUCCACCACAAGCCUGAAAAUGCAAUGUCCUGAAAAAGGUGACCUCUCUGUGCACACGUAAUUUUUAAAAAGGAGAGGGUAAUAUGAAGGGGACUGAGGCUUGAUCACCAAAAAUCAGCACAACAACAGAGGAUUGAGCAUCA
# B11: chr1:133829981:133829982:+_ENSMUSG00000026434_ENSMUST00000062264|mus_hu|motif|central (ssRNA)
# RNA: GGGAGUUCUACAGUCCGACGAUCUAUCAGAAAUAUAGAAUACAUUUUUCAAUCUAAUGAAUUAAUUUUAAAAGGGACCCGGAACAAGAAGCCCAAUCAAAUGCACACAAGUAAUCUAGAAGACAUGAUUACCUCUAAAAUAUGCAACAGAGGAUUGAGCAUCA
# B12: chr7:138235809:138235810:+_ENSG00000122779_ENST00000415680|hu_mus|FALSE|FALSE (ssRNA)
# RNA: GGGAGUUCUACAGUCCGACGAUCAGAAGCAUCACACCUUGCACGAAGAAGGUGCCGUAACCUGUAUGUAAUCAGCCGCUUGCUGUACAGCAAGGCUGUGCUGCUGCCACUGGAAACAGCCCAUUUAGAAAAAUGCAUGACGUGCAACAGAGGAUUGAGCAUCA
# B13: chr1:133829981:133829982:+_ENSMUSG00000026434_ENSMUST00000062264|mus_hu|FALSE|FALSE (ssRNA)
# RNA: B11 RNA with G80U, G81A
# B14: chr16:49524686:49524687:-_ENSG00000102935_ENST00000562871|hu_mus|FALSE|FALSE (ssRNA)
# RNA: GGGAGUUCUACAGUCCGACGAUCAAUUAAAAGGAAAUAUUCAGACAAUAGCCAAGCAAUCACAUCACGAUGCACAAUUACCUAGAAUUGCAAUUAAAAAGUAGUUAACUGAAGGGGGGGGGGGGGAGAAAGAAAAACAAGAAACAACAGAGGAUUGAGCAUCA
# B15: chr3:120321071:120321072:+_ENSG00000065518_ENST00000184266|hu_hu|FALSE|FALSE (ssRNA)
# RNA: GGGAGUUCUACAGUCCGACGAUCUCAUUGCCAGACUUAAUAUGAGAGGUGAAAUGUUCGAUCCAAUUUUCCUUCCUGGAUAAGUUUUUCUUUCCUAUCCCUCUCAGUUUUGAUAAUAUAAUAAAUGAAGAUGAGGGGCCCAAACAACAGAGGAUUGAGCAUCA
# B16: 55340085_55340205_1272_CDS_ENSMUSG00000021488_ENSMUST00000099490|mouse|control|control (ssRNA)
# RNA: GGGAGUUCUACAGUCCGACGAUCUUCUUUCUGUUUCCCUCUUUUCCUAAGGACAGGUAGUUCUUCAAAUUGAUGUCUGCCUUCAAACAUGACGAUUGCUUUUCCAGCCACCCAGGCUUUUUCAGAAGGGUCUCCAAAAGCCUCCAACAGAGGAUUGAGCAUCA
# B17: chr15:83907240:83907241:-_ENSMUSG00000018865_ENSMUST00000082365|mus_mus|motif|central (ssRNA)
# RNA: GGGAGUUCUACAGUCCGACGAUCGCUGUGAAAGAUACUAAUUCUUGGUGCAGUCUGGCAUCUGUGGGGCCUCUUCCACACCGGCCAGUGCCUUCAGAUGCCACCCGCAGCCUCGGGCCAGCUUCCCUGCCGAAACAUUCCUUGCAACAGAGGAUUGAGCAUCA
# B18: chr2:242276830:242276831:+_ENSG00000168385_ENST00000391971|hu_mus|FALSE|FALSE (ssRNA)
# RNA: GGGAGUUCUACAGUCCGACGAUCUAAGGGCUUCAGUCCAUGUCCAAAAGGUGAAAUGAAGUAGAAGCAACAAUGUACCCUGUUAUCAAUGAUGUGACGCCUGUUCAGUCCACUCUCAUCAUGUAGGUAGCGUUCAAACUGCUCCAACAGAGGAUUGAGCAUCA
# B19: chr17:45747064:45747065:+_ENSG00000108424_ENST00000290158|hu_hu|hu_hu_hu_mus_True|28_58 (ssRNA)
# RNA: GGGAGUUCUACAGUCCGACGAUCGCCCACAGUCCACGCUGUUGUGUCUCGAACAACUACACUGGGGUCUUUCAUUAAUUCUAUUAGGGUGGGCAUAGCCUGUAUGACUAGUGGUUUCAGUUGAUUAGGCUCUGGUCCUUCCAACAACAGAGGAUUGAGCAUCA
# B20: chr1:52246310:52246311:-_ENSMUSG00000026103_ENSMUST00000114513|mus_mus|motif|central (ssRNA)
# RNA: GGGAGUUCUACAGUCCGACGAUCGCCCAUCUUGUCAAGAGGAGGAGACCAACACAUCAUGCCCAUGACGUUGGGGACAACGGAAAGAAUACCCCCAGCAACUCCAGAUUUUGCAGGAAGACCAACAUGGAACGCAAACUGCCCCAACAGAGGAUUGAGCAUCA
# B21: chr7:7679991:7679992:-_ENSG00000106399_ENST00000396682|hu_hu|hu_hu_hu_mus_False|18_48 (ssRNA)
# RNA: GGGAGUUCUACAGUCCGACGAUCUGGGAUGAAUCUUUUCCAGCUUCCCCACGAAGCACACGGGCCGGUCGAUAUACUGUGGUAACAUGCCGGCGUUGACGCGCGCUUUGGGGAGCUCCAUCAUGUCCUCCAUGAUUCUGCCGCCAACAGAGGAUUGAGCAUCA
# B22: chr1:163117127:163117128:-_ENSG00000143248_ENST00000313961|hu_mus|hu_hu_hu_mus_False|38_78 (ssRNA)
# RNA: GGGAGUUCUACAGUCCGACGAUCUGCUACAAAGGAUGUAACUCAACUCACAGGGCAUGAUUUCAUAGCCUGACCAGAUGACUACUUGAUUAGCUCCUGAUAAAACUCAGAGCGCACAAAGCGGGGCAGAGAAUCCUUCUCCAUCAACAGAGGAUUGAGCAUCA
# Molecular target: T1, UNK ZnF1-3
# Assay: nsRBNS (natural sequence RNA bind-n-seq); RBNS binding buffer (assumed for nsRBNS): 25 mM Tris pH 7.5, 150 mM KCl, 3 mM MgCl2, 0.01% Triton X-100, 500 ug/ml BSA, 20 U/ml SUPERase-In, 4 C; UNK is unkempt and MSI1 is Musashi-1; names of the RNAs are library labels; protein concentration not given here; high values mean tight binding
row,Binder,binding signal [enrichment R]
1,B1,1.15
2,B2,0.923
3,B3,1.16
4,B4,1.04
5,B5,0.906
6,B6,2
7,B7,0.999
8,B8,0.854
9,B9,4.32
10,B10,3.8
11,B11,5.06
12,B12,0.971
13,B13,4.97
14,B14,1.26
15,B15,2.02
16,B16,0.635
17,B17,0.646
18,B18,0.794
19,B19,0.639
20,B20,1.07
21,B21,0.554
22,B22,0.974

# Reference: paper PMC12136788
